Measured values as given in PubChem BioAssay AID1159580 (chemical genetic matrix, 2015).
The whole screen tested about 5,500 compounds, of which about 2,000 (36%) were called active. Roughly 18% stayed inconclusive and do not appear here. Rule as the data show it: active = normalized growth mostly below about 0.91 (no sharp cut-off); inconclusive = no clear call, values can overlap the other calls; inactive = mostly above about 0.92. This is one part of the list.

Assay: chemical genetic growth profiling, strain panel (AID 1159580);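 also: tested at 20 µM; growth read once vehicle control cultures reached saturation at 30 °C; 1 = growth at the plate median or of vehicle wells; lower values mean less growth of the strain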
Conditions: growth OD

Measured: normalized growth

CC(=O)N1CCN(c2ccc(OCC3CO[C@](Cn4ccnc4)(c4ccc(Cl)cc4Cl)O3)cc2)CC1 (some centres undefined)
inactive: S. cerevisiae deletion strains, locus YKL009W, strain mrt4, active compounds read low 0.994 | S. cerevisiae deletion strains, locus YOL012C, strain htz1 0.25 | S. cerevisiae deletion strains, locus YPR141C, strain kar3, active compounds read low 0.971
active: S. cerevisiae deletion strains, locus YJL187C, strain SWE1, active compounds read low 0.0925 | S. cerevisiae deletion strains, locus YJR043C, strain POL32, active compounds read low 0.094 | S. cerevisiae deletion strains, locus YJR066W, strain TOR1, active compounds read low 0.0283 | S. cerevisiae deletion strains, locus YJR075W, strain HOC1, active compounds read low 0.0852 | S. cerevisiae deletion strains, locus YKL068W, active compounds read low 0.931 | S. cerevisiae deletion strains, locus YKL085W, strain MDH1 (second series), active compounds read low 0.795 | S. cerevisiae deletion strains, locus YKL085W, strain MDH1, active compounds read low 0.795 | S. cerevisiae deletion strains, locus YKL160W, strain elf1, active compounds read low 0.104 | S. cerevisiae deletion strains, locus YKL190W, strain CNB1, active compounds read low 0.0638 | S. cerevisiae deletion strains, locus YKR001C, strain vps1, active compounds read low 0.112 | S. cerevisiae deletion strains, locus YKR026C, strain gcn3, active compounds read low 0.168 | S. cerevisiae deletion strains, locus YKR091W, strain srl3, active compounds read low 0.108 | S. cerevisiae deletion strains, locus YLL001W, strain dnm1, active compounds read low 0.102 | S. cerevisiae deletion strains, locus YLL026W, active compounds read low 0.0778 | S. cerevisiae deletion strains, locus YLL041C, strain sdh2, active compounds read low 0.0858 | S. cerevisiae deletion strains, locus YLR027C, strain aat2, active compounds read low 0.0792 | S. cerevisiae deletion strains, locus YLR039C, strain RIC1, active compounds read low 0.444 | S. cerevisiae deletion strains, locus YLR058C, strain SHM2, active compounds read low 0.072 | S. cerevisiae deletion strains, locus YLR102C, strain apc9, active compounds read low 0.0929 | S. cerevisiae deletion strains, locus YLR113W, strain HOG1, active compounds read low 0.16 | S. cerevisiae deletion strains, locus YLR221C, strain rsa3, active compounds read low 0.0852 | S. cerevisiae deletion strains, locus YLR258W, strain gsy2, active compounds read low 0.0919 | S. cerevisiae deletion strains, locus YLR262C, strain YPT6 (second series), active compounds read low 0.314 | S. cerevisiae deletion strains, locus YLR262C, strain YPT6, active compounds read low 0.523 | S. cerevisiae deletion strains, locus YLR268W, strain sec22, active compounds read low 0.0953 | S. cerevisiae deletion strains, locus YLR320W, strain mms22, active compounds read low 0.104 | S. cerevisiae deletion strains, locus YLR330W, strain CHS5, active compounds read low 0.0775 | S. cerevisiae deletion strains, locus YLR342W, strain FKS1 (second series), active compounds read low 0.0863 | S. cerevisiae deletion strains, locus YLR342W, strain FKS1, active compounds read low 0.0875 | S. cerevisiae deletion strains, locus YLR357W, strain rsc2, active compounds read low 0.231 | S. cerevisiae deletion strains, locus YLR370C, strain arc18, active compounds read low 0.0894 | S. cerevisiae deletion strains, locus YLR371W, strain rom2, active compounds read low 0.104 | S. cerevisiae deletion strains, locus YLR384C, strain iki3, active compounds read low 0.0857 | S. cerevisiae deletion strains, locus YLR418C, strain cdc73, active compounds read low 0.123 | S. cerevisiae deletion strains, locus YML016C, strain PPZ1, active compounds read low 0.0722 | S. cerevisiae deletion strains, locus YML032C, strain rad52, active compounds read low 0.112 | S. cerevisiae deletion strains, locus YML120C, strain ndi1, active compounds read low 0.0823 | S. cerevisiae deletion strains, locus YML124C, strain tub3, active compounds read low 0.0927 | S. cerevisiae deletion strains, locus YMR058W, strain fet3, active compounds read low 0.0959 | S. cerevisiae deletion strains, locus YMR078C, strain ctf18, active compounds read low 0.112 | S. cerevisiae deletion strains, locus YMR125W, strain sto1, active compounds read low 0.102 | S. cerevisiae deletion strains, locus YMR129W, active compounds read low 0.0847 | S. cerevisiae deletion strains, locus YMR205C, strain PFK2, active compounds read low 0.141 | S. cerevisiae deletion strains, locus YMR223W, strain ubp8, active compounds read low 0.105 | S. cerevisiae deletion strains, locus YMR231W, strain pep5, active compounds read low 0.403 | S. cerevisiae deletion strains, locus YMR263W, strain SAP30, active compounds read low 0.157 | S. cerevisiae deletion strains, locus YMR307W, strain GAS1, active compounds read low 0.159 | S. cerevisiae deletion strains, locus YNL067W, strain RPL9B, active compounds read low 0.0729 | S. cerevisiae deletion strains, locus YNL071W, strain lat1, active compounds read low 0.0698 | S. cerevisiae deletion strains, locus YNL183C, strain NPR1, active compounds read low 0.0744 | S. cerevisiae deletion strains, locus YNL209W, strain ssb2, active compounds read low 0.195 | S. cerevisiae deletion strains, locus YNL233W, strain BNI4, active compounds read low 0.0732 | S. cerevisiae deletion strains, locus YNL248C, strain rpa49, active compounds read low 0.0896 | S. cerevisiae deletion strains, locus YNL250W, strain rad50, active compounds read low 0.896 | S. cerevisiae deletion strains, locus YNL271C, strain bni1, active compounds read low 0.906 | S. cerevisiae deletion strains, locus YNL298W, strain CLA4, active compounds read low 0.246 | S. cerevisiae deletion strains, locus YNL307C, strain MCK1, active compounds read low 0.0791 | S. cerevisiae deletion strains, locus YNL322C, strain KRE1 (second series), active compounds read low 0.115 | S. cerevisiae deletion strains, locus YNR049C, strain mso1, active compounds read low 0.0955 | S. cerevisiae deletion strains, locus YNR052C, strain pop2, active compounds read low 0.144 | S. cerevisiae deletion strains, locus YOL147C, strain pex11, active compounds read low 0.0768 | S. cerevisiae deletion strains, locus YOR001W, strain rrp6, active compounds read low 0.0988 | S. cerevisiae deletion strains, locus YOR061W, strain CKA2, active compounds read low 0.125 | S. cerevisiae deletion strains, locus YOR069W, strain VPS5, active compounds read low 0.0927 | S. cerevisiae deletion strains, locus YOR070C, strain gyp1, active compounds read low 0.0793 | S. cerevisiae deletion strains, locus YOR080W, strain dia2, active compounds read low 0.096 | S. cerevisiae deletion strains, locus YOR083W, strain WHI5, active compounds read low 0.136 | S. cerevisiae deletion strains, locus YOR106W, strain vam3, active compounds read low 0.116 | S. cerevisiae deletion strains, locus YOR136W, strain idh2, active compounds read low 0.112 | S. cerevisiae deletion strains, locus YOR144C, strain elg1, active compounds read low 0.0877 | S. cerevisiae deletion strains, locus YOR184W, strain ser1, active compounds read low 0.0917 | S. cerevisiae deletion strains, locus YOR231W, strain MKK1, active compounds read low 0.157 | S. cerevisiae deletion strains, locus YOR265W, strain rbl2, active compounds read low 0.0927 | S. cerevisiae deletion strains, locus YOR270C, strain vph1, active compounds read low 0.112 | S. cerevisiae deletion strains, locus YOR290C, strain snf2, active compounds read low 0.0982 | S. cerevisiae deletion strains, locus YOR316C, strain cot1, active compounds read low 0.0844 | S. cerevisiae deletion strains, locus YPL051W, strain arl3, active compounds read low 0.141 | S. cerevisiae deletion strains, locus YPL078C, strain atp4, active compounds read low 0.0953 | S. cerevisiae deletion strains, locus YPL106C, strain sse1, active compounds read low 0.137 | S. cerevisiae deletion strains, locus YPL240C, strain hsp82, active compounds read low 0.09 | S. cerevisiae deletion strains, locus YPL256C, strain CLN2, active compounds read low 0.182 | S. cerevisiae deletion strains, locus YPR119W, strain clb2, active compounds read low 0.105 | S. cerevisiae deletion strains, locus YPR163C, strain tif3, active compounds read low 0.105 | S. cerevisiae deletion strains, locus YPR167C, strain met16, active compounds read low 0.1 | S. cerevisiae deletion strains, strain wtn01, active compounds read low 0.0951 | S. cerevisiae strains, strain wild type, active compounds read low 0.0668
